# Results taken from PubChem BioAssay (NCATS).
# Records with an inconclusive call do not appear. A call without a number means that no potency is given here. Active and inactive are the calls of the source. Calls come from the whole dose curve; as a rule, active = well fitted curve in the direction sought with a large enough effect; inconclusive = small, poorly fitted or top-dose-only effect, or another doubt; inactive = no such curve, though single readings can be large; an effect the other way counts as inactive or inconclusive.
# Molecular target: RecQ-like DNA helicase BLM (Homo sapiens) (UniProt P54132)
# Sequence (P54132 whole entry, looked up): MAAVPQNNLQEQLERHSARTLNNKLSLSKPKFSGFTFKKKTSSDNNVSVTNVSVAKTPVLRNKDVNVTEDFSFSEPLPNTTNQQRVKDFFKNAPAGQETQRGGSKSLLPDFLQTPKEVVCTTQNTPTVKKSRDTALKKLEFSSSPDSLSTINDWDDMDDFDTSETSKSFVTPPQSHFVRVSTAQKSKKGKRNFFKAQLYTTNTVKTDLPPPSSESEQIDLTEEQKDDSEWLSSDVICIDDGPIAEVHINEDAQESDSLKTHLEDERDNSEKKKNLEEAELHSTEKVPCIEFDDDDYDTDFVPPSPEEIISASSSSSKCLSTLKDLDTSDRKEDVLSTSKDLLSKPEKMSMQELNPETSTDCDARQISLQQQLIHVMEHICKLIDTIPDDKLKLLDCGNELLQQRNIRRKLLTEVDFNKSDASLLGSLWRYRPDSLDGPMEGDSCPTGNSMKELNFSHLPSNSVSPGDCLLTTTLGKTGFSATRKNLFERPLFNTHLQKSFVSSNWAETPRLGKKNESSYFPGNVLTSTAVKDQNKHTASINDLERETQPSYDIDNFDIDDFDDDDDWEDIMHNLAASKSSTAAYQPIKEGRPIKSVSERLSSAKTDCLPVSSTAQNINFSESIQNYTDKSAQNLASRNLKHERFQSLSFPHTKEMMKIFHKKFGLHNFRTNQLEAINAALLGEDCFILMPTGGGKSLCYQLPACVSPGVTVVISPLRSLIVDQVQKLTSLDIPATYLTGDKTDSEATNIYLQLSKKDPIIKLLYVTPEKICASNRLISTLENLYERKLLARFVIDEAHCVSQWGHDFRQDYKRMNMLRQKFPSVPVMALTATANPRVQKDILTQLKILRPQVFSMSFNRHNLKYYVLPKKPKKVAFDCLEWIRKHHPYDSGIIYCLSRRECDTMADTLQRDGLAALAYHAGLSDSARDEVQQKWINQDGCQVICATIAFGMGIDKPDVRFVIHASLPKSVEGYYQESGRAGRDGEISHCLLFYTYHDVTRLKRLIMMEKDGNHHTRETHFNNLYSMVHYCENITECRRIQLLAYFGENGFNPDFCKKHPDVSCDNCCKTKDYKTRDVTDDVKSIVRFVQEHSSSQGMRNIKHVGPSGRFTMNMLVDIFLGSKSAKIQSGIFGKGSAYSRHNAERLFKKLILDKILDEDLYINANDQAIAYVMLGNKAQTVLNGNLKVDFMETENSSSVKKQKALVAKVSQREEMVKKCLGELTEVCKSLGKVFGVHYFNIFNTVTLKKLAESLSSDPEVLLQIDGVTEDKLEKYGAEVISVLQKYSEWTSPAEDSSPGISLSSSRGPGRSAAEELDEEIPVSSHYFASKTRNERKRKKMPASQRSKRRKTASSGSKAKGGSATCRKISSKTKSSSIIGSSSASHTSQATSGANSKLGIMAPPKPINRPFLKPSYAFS
# Test: qHTS Validation Assay for Inhibitors of Bloom's syndrome helicase (BLM) (AID 2364)
# Details: BLM helicase DNA unwinding, fluorescence, in vitro; series mostly up to 57.1 µM
# How it was run: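 BLM 50 nM in 25 mM Tris-HCl pH 8.0, 5 mM NaCl, 2 mM MgCl2, 1 mM DTT, 0.01% Tween-20, 2.5 ug/ml poly(dI-dC); 15 min cpd preinc, RT. Start: 200 nM forked DNA + 2 mM ATP (final). TAMRA read, 2 reads 2 h apart.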
row,Compound,Potency
1,O=C(O)c1cc(=O)c2ccccc2[nH]1,inactive
2,NCCCCCCCCCCN,inactive
3,CN1[C@@H](CC(=O)c2ccccc2)CCC[C@H]1C[C@H](O)c1ccccc1,inactive
4,C[C@@H](CN1CCC(Cc2ccccc2)CC1)[C@@H](O)c1ccc(O)cc1,inactive
5,CN[C@H](CC(C)C)C(=O)N[C@H]1C(=O)N[C@@H](CC(N)=O)C(=O)N[C@H]2C(=O)N[C@H]3C(=O)N[C@H](C(=O)N[C@H](C(=O)O)c4cc(O)cc(O)c4-c4cc3ccc4O)[C@H](O)c3ccc(c(Cl)c3)Oc3cc2cc(c3O[C@@H]2O[C@H](CO)[C@@H](O)[C@H](O)[C@H]2O[C@H]2C[C@](C)(N)[C@H](O)[C@H](C)O2)Oc2ccc(cc2Cl)[C@H]1O,inactive
6,CC(=O)N[C@H](C(=O)O)C(C)(C)SN=O,inactive
7,CC1CN(S(=O)(=O)c2cccc3cnccc23)CCN1 (stereo not drawn),inactive
8,CO/N=C(\C(=O)N[C@@H]1C(=O)N2C(C(=O)O)=C(COC(C)=O)CS[C@H]12)c1csc(N)n1 (stereo in doubt),inactive
9,CN(C)c1nc(N)c(C(=O)N=C(N)N)nc1Cl,inactive
10,COc1cc(C(O)CO)ccc1OS(=O)(=O)O (stereo not drawn),inactive
11,NO,inactive
12,NCCSSCCN,inactive

# System: not listed separately
# Test: Cytometric Cell-Based qHTS for Inhibitors of the mTORC1 Signaling Pathway in MEF (Tsc2-/-, p53-/-) Cells (AID 2660);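 note: percent of cells above a phospho-rpS6 to PI ratio cutoff in each well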
# Details: mTORC1 pathway cytometry; series mostly up to 38.3 µM
# How it was run: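 Tsc2-/-, p53-/- MEFs (empty vector) exposed to compound 24 h at 37 C, fixed, stained with Alexa-488 anti-phospho-rpS6 Ser235/236 and propidium iodide. Acumen laser scanning; phospho-S6/PI ratio thresholded against 7.5 nM rapamycin, reported as % positive cells.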
row,Compound,outcome
1,NCCCCCCCCCCN,inactive
2,CN1[C@@H](CC(=O)c2ccccc2)CCC[C@H]1C[C@H](O)c1ccccc1,inactive
3,C[C@@H](CN1CCC(Cc2ccccc2)CC1)[C@@H](O)c1ccc(O)cc1,inactive
4,Cc1ccc(C(=O)O[C@H](C(=O)O)[C@@H](OC(=O)c2ccc(C)cc2)C(=O)O)cc1 (tested in a mixture with another compound),inactive
5,OCC1O[C@H](O)C(Cl)C(O)C1O (stereo partly drawn),inactive
6,NCCCCC(=O)O,inactive
7,NC(=O)C(=O)O,inactive
8,O=C(O)CC1CCCc2ccccc2C1O (stereo not drawn),inactive
9,CC(=O)N[C@H](C(=O)O)C(C)(C)SN=O,inactive
10,CC1CN(S(=O)(=O)c2cccc3cnccc23)CCN1 (stereo not drawn),inactive
11,CCCCCCCCCCCCCCCC(=O)NCC(COP(=O)([O-])OCC[N+](C)(C)C)OCC (stereo not drawn),inactive
12,CN(C)c1nc(N)c(C(=O)N=C(N)N)nc1Cl,inactive
13,N=C(N)SCCc1ccc(CCSC(=N)N)cc1,inactive
14,CC1(C)CCC=[N+]1[O-],inactive
15,CN1CCC[C@H]1c1cccnc1,inactive
16,O=C(O)CNC(=O)C(CS)Cc1ccccc1 (stereo not drawn),inactive
17,C=CC(N)CCC(=O)O (stereo not drawn),inactive
18,COc1cc2c(CCNC(C)=O)c[nH]c2cc1Cl,inactive
19,COc1cc(C(O)CO)ccc1OS(=O)(=O)O (stereo not drawn),inactive
20,O=c1[nH]c2cc([N+](=O)[O-])c([N+](=O)[O-])cc2[nH]c1=O,inactive
21,Cn1c(=O)c2[nH]c(-c3ccccc3)nc2n(C)c1=O,inactive
